Source: PubChem (National Center for Advancing Translational Sciences (NCATS))
ATXN2 expr inh = Primary qHTS for Inhibitors of ATXN expression; Potency, µM (highest dose often 57 µM), for inactives: at the top dose activity change, negative = inhibition, most hits filed as inhibitors; HEK-293 ATXN2-luciferase reporter, luminescence, 24 h; 360,000 compounds, 0.72% hits; also: % is scaled to controls: 0 for no effect and ±100 for the full control effect; nearly all actives have a fitted effect of over 55% in size
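ATXN2-luciferase reporter cells (luciferase flanked by upstream and downstream ATXN2 gene portions) were treated 24 h at 37 °C with compounds at up to 57 uM. SteadyGlo luminescence gave expression; GF-AFC fluorescence gave viability.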
HT1080NT lethal = qHTS for induction of synthetic lethality in tumor cells producing 2HG: qHTS for the HT-1080-NT fibrosarcoma cell line; HT-1080-NT fibrosarcoma viability, CellTiter-Glo ATP luminescence, 48 h; Potency, µM (series often up to 46.1 µM), for the others: at the highest dose activity, negative = less viability, hits mostly cytotoxic; 360,000 compounds, 1.6% hits; AID 686970, 2013;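 also: NT is the 2HG producing partner of a matched IDH1 knockdown line; 0% = DMSO-treated cells and -100% = media-only wells without cells; nearly all actives have a fitted effect of over 55% in size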
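A 48-hour cytotoxicity screen used HT-1080-NT cells plated 2 hours before compound delivery. ATP-based CellTiter-Glo luminescence measured viability, normalized to DMSO and no-cell controls.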
HepG2 viability = qHTS for Inhibitors of TGF-b: Cytotox Counterscreen; HepG2 CAGA-GFP viability, ATP luminescence, 18 h; Potency, µM (doses to about 46.1 µM), inactives show at the top dose activity change, negative = cytotoxicity, actives largely listed as cytotoxic; 410,000 compounds, 0.76% hits
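CellTiter-Glo luminescence gave cytotoxicity after 18 hours at 37 degrees C. The cells were HepG2 CAGA-GFP in 1% FBS DMEM, stimulated with 500 pg/mL TGF-beta after compound addition. %Activity was normalised to no-cell wells (complete cell-killing) and DMSO (no toxicity), and curves were fitted and classified.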
TGFb SMAD3 inh = qHTS for Inhibitors of TGF-b. AID 588855, 2011. Potency, µM (top dose mostly 46.1 µM), inactives show at the highest dose activity, negative = inhibition, actives largely listed as inhibitors. 410,000 compounds, 1.2% hits. HepG2 CAGA-GFP TGF-b/SMAD3 reporter, GFP fluorescence, 18 h; TGF-beta stimulated, 500 pg/mL final; also: % is scaled to controls: 0 for no effect and ±100 for the full control effect; nearly all actives have a fitted effect of over 65% in size
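HEPG2 CAGA-GFP reporter cells (1000/well, DMEM with 1% FBS) received compounds, then recombinant TGF-beta at 500 pg/mL final for 18 hours at 37 degrees C. Per-cell GFP summed per well was normalised to unstimulated and stimulated DMSO controls before curve fitting.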
S2 tox = Viability Counterscreen for Primary qHTS for Inhibitors of ATXN expression. 400,000 compounds, 0.49% hits. S2 cells (HEK-293 line with an ATXN2-luciferase reporter) viability, CellTiter-Fluor protease fluorescence, 24 h. AID 651635, 2014. Potency, µM (series often up to 56.7 µM), hits mostly cytotoxic; also: nearly all actives have a fitted effect of over 40% in size
HT1080 IDH1KD tx = qHTS for induction of synthetic lethality in tumor cells producing 2HG: qHTS for the HT-1080-IDH1KD cell line | AID 686971, 2013 | 360,000 compounds, 2% hits | HT-1080 IDH1 knockdown viability, ATP luminescence, 48 h | Potency, µM (highest dose often 46.1 µM), inactives show top-dose activity, negative = toxicity, usual class: cytotoxic;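 also: 0% = DMSO wells and -100% = cell-free medium wells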
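Using the IDH1-knockdown HT-1080 line run in the same batch and compound series as the NT line, viability after 48 h at 37 °C was determined by CellTiter-Glo luminescence and expressed as % activity.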
Starred values were filed as active, the others as inactive; i = inactive; ? = inconclusive; . = no result given; [ ] = remark or other dose. Sampled rows, rich in hits. Any-hit rate of the full collection: about 3.8%. Calls follow the shape of the dose curve; as a rule, active = well fitted curve in the direction sought with a large enough effect; inconclusive = small, poorly fitted or top-dose-only effect, or another doubt; inactive = no such curve, though single readings can be large; an effect the other way counts as inactive or inconclusive. Potency is read from the fitted curve at half-maximal effect.

SMILES | ATXN2 expr inh | HT1080NT lethal | HepG2 viability | TGFb SMAD3 inh | S2 tox | HT1080 IDH1KD tx
COC(=O)C1=C(C(=O)OC)C(C(=O)OC)C(C(=O)OC)C(C(=O)OC)(C(=O)OC)C(C(=O)OC)=C1C(=O)OC (stereo not drawn) | ? | -17% | -41% | -28% | 34µM* | ?
Oc1ccc(CN2CCCCC2)c2cccnc12 | 20µM* | 3.2µM* | -60% | 3.2µM* | 13µM* | 1.4µM*
CC1(c2nnc(-c3cccc(Cl)c3)o2)CC(c2cccc(Cl)c2)=NO1 (stereo not drawn) | 2% | 4% | -19% | -26% | i | -2%
Cc1cc(C)c2c(=O)cc(C(=O)Nc3sc4c(c3C(=O)NCc3ccccc3)CCCC4)oc2c1 | . | . | 0% | -3% | . | .
Cc1cc(C(=O)N/N=C/c2ccc([N+](=O)[O-])s2)c2ccccc2n1 | ? | ? | -92% | 10µM* | ? | ?
CCOC(=O)c1cc(C)n(CC2CCC(C(=O)Nc3ccc(Cl)cc3)CC2)c1C (stereo not drawn) | . | . | -25% | 8.9µM* | . | .
CCc1ccc(C(C)NC(=S)NC2CCCCC2)cc1 (stereo not drawn) | -38% | -5% | -44% | ? | i | -1%
COc1ccc(-c2csc(NC(=S)NC(=O)/C=C/c3ccco3)n2)cc1OC | -32% | 12µM* | -27% | 10% | ? | 18µM*
CCCOc1ccc(NC(=O)CC2C(=O)N(CC)C(=S)N2Cc2cccs2)cc1 (stereo not drawn) | -5% | ? | -26% | ? | i | 20µM*
Cc1ccccc1N=Cc1cccc(O)c1O | -13% | -13% | -56% | 16µM* | ? | 15µM*
CC(=O)NC(c1ccco1)c1cc(F)c2cccnc2c1O (stereo not drawn) | ? | . | 8.9µM* | ? | 14µM* | .
Cc1ccsc1C(=O)N1CC(=O)Nc2ccccc21 | -16% | ? | -31% | 1% | i | 18µM*
Cc1nn(C(C)C(=O)NCc2ccco2)c(C)c1[N+](=O)[O-] (stereo not drawn) | . | 25% | 28% | 0% | ? | 16%
CCCCOC(=O)CC(CC(=O)OCCCC)(OC(C)=O)C(=O)OCCCC | 4% | . | . | . | i | .
COc1ccc2nc(C)cc(SCC(=O)N/N=C/c3cccc4ccccc34)c2c1 | ? | 11µM* | -12% | -1% | . | 6.3µM*
Cc1nc(C)c(-c2csc(Nc3ccc(N)cc3)n2)s1 | . | -20% | -21% | -11% | i | -6%
CC(C)c1ccc(Nc2nc(Nc3ccc(Cl)cc3)nc(N3CCOCC3)n2)cc1 | . | . | 3% | 21% | . | .
Cc1cc(C(=O)N/N=C/c2ccncc2)c(C)o1 | 16% | -15% | -26% | -1% | i | -22%
Cc1ccc(CN2C[C@H](Sc3ccccn3)C[C@H]2C(=O)Nc2ccc3sc(C)nc3c2)c(C)c1 | . | . | . | . | i | .
O=C(/C(=C/O)N=Nc1ccccc1Cl)c1ccccc1 | ? | 13µM* | -32% | ? | ? | 15µM*
C=CCOc1cccc(C(=O)/C=C2/C(=O)Nc3ccccc32)c1 | ? | 18µM* | 10µM* | 11µM* | ? | ?
Cc1cnc(NC(=O)COc2cccc3c2OC(C)(C)C3)s1 | 19% | -11% | -25% | -5% | i | 6.5µM*
COc1ccc(-c2nn(C)c3sc(C(=O)Nc4cc(OC)c(OC)c(OC)c4)cc23)cc1OC | . | . | -21% | 0% | . | .
CN(C)c1ccc(/C=C/c2nc3ccccc3s2)cc1Cl | . | . | -34% | ? | . | .
c1cc(-c2cnn3cc(-c4ccc(OCCN5CCCCC5)cc4)cnc23)ccn1 | 3.9µM* | . | . | . | . | .
SMILES | ATXN2 expr inh | HT1080NT lethal | HepG2 viability | TGFb SMAD3 inh | S2 tox | HT1080 IDH1KD tx
COc1cccc(/C=N/NC(=O)c2cc3cc([N+](=O)[O-])ccc3s2)c1O | ? | 4.1µM* | 10µM* | 0% | . | 2.9µM*
CCNC(=S)N/N=C/c1cc(Br)cc(Br)c1OC | 2% | 4.5µM* | -19% | 1% | i | 4µM*
Cc1ccc(C=Nc2ccccc2C(N)=O)cc1 | 37% | 7.1µM* | -14% | 3% | ? | 5.6µM*
O=C(NCc1ccccc1Cl)c1ccc(CSCc2cccc(F)c2)o1 | . | . | -24% | ? | . | .
COC(=O)C[C@H]1c2ccccc2S(=O)(=O)N1c1ccc(N(C)C)cc1 | . | . | 5% | -2% | . | .
C[C@H](CO)N1C[C@H](C)[C@@H](CN(C)S(=O)(=O)c2ccc(F)cc2)Oc2ccc(NS(=O)(=O)c3ccc(F)cc3)cc2C1=O | -2% | 9% | -72% | ? | ? | 0%
CC[C@@H]1CC=C[C@H]2[C@H]1C(=O)N(Cc1ccccc1)[C@H]2c1ccoc1 | ? | ? | -33% | 13µM* | . | ?
O=C(c1cccs1)N1CCc2c([nH]c3ccccc23)C1c1ccccn1 (stereo not drawn) | -12% | -1% | -22% | -4% | i | -9%
Cc1ccc(NC(=O)C2CCN(c3nc4ccccc4nc3C(F)(F)F)CC2)cc1F | ? | . | -11% | -9% | i | .
COc1cccc(CNC(=O)c2c(OC)cc(=O)n3c2CCN(C(=O)C2CC=CCC2)CC3)c1 (stereo not drawn) | . | . | . | . | i | .
O=C(Nc1nnc(C2CC2)s1)C1COc2ccccc2O1 (stereo not drawn) | -1% | 22% | -12% | -4% | i | 14%
Cc1ccc(NC(=O)COC(=O)c2ccccc2OCC(=O)N(C)C)cc1 | . | . | 3% | -3% | . | .
Cc1noc(C)c1CSc1nc2ccccc2nc1NS(=O)(=O)c1ccc(Cl)cc1 | -26% | ? | -46% | 7.9µM* | i | ?
O=C(Nc1ncccc1O)c1ccc(NS(=O)(=O)c2ccc3[nH]c(=O)[nH]c3c2)cc1 | 0% | ? | -16% | -9% | i | ?
Cc1cc(C)cc(OCc2cc(=O)n3c4c(sc3n2)CCCC4)c1 | 4% | . | 0% | -2% | i | .
CCn1cc(CN2CCCC(C(=O)Nc3cccc(-c4cc5ccccc5[nH]4)c3)C2)c(C)n1 (stereo not drawn) | ? | 21µM* | -28% | ? | i | ?
O=C1OC(c2ccccc2)(c2ccc3cc(O)ccc3c2)c2ccccc21 (stereo not drawn) | ? | 13µM* | -182% | ? | ? | 26µM*
